ERK EGF inh: qHTS Assay for Inhibitors of the ERK Signaling Pathway using a Homogeneous Screening Assay; Stimulation with EGF | HEK293-V1b, EGF-stimulated phospho-ERK AlphaScreen | Potency, µM (doses to about 11.5 µM), for inactives: at the highest dose activity change, negative = inhibition, hits mostly inhibitors | actives 0.41% (n = 130,000); active = well fitted inhibition curve with a large enough effect;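 also: plate controls were stimulated vehicle wells for no effect and unstimulated vehicle basal for full effect; nearly all actives have a fitted effect of over 55% in size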
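HEK293 cells stably expressing V1b receptor, serum-reduced (1% FBS) overnight, pretreated 30 min with compound, then stimulated 5 min with 25 nM EGF; phospho-ERK detected by AlphaScreen SureFire. AC50 from Hill fits, normalized to DMSO and EGF.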
* hit, by the source's call; [ ] = dose if it differs, or a comment. The sample as a whole holds a higher share of hits than the screen did. Potency is read from the fitted curve at half-maximal effect.

SMILES | ERK EGF inh
CCN(CC)CCC(=O)Nc1cccc2c1C(=O)c1ccccc1C2=O | 5%[57.5 µM]
CCCCCC(=O)c1ccc(O)cc1O | 2%
O=C(Nc1ccc(OC(F)(F)F)cc1)N1CCN(c2ccnc3cc(Cl)ccc23)CC1 | -2%[57.5 µM]
O=C(NNc1nc2cc3c(cc2s1)OCO3)c1cccc(F)c1 | 18µM*
COc1cc(OC)c2c(-c3ccccc3)cc(=O)oc2c1C(CCN1CCCC(C)C1)c1ccc2c(c1)OCO2 (configuration not stated) | -13%[57.5 µM]
COc1ccc(C(=O)/C=C/c2ccc(O)cc2)cc1 | -3%[57.5 µM]
Cc1ccc(Nc2nc(N)c([N+](=O)[O-])c(NCc3ccco3)n2)cc1C | -2%
CCc1c(C)sc(NC(=S)Nc2cccnc2)c1C(=O)OC | 34%
COc1ccc(N=C/C=C2\C=C(c3ccccc3)OC(C)(C)O2)cc1 | 2%
Clc1ccccc1CN1CCN(/N=C/c2ccncc2)CC1 | -4%
Cc1c(Cl)cccc1NC(=S)N=Nc1c(O)n(CN2CCOCC2)c2ccccc12 | 5%
COc1ccccc1Nc1nc(-c2ccc3c(c2)NC(=O)CO3)cs1 | -2%
CCCCc1ccc(N/C(N)=N/c2nc(C)cc(C)n2)cc1 | 18µM*
CC1C/C(=N/Nc2nc3ccccc3[nH]2)CC(C)(C)C1 (configuration not stated) | -2%
O=C(c1ccc(Cl)cc1)C1CCCN(Cc2cnn(-c3ccccc3)c2)C1 (configuration not stated) | 28µM*
CCN(CC)CCCC(C)n1c(-c2ccccc2)nc2c(NCc3ccccc3)nc(C)nc21 (configuration not stated) | 6%
COc1ccc(NC(=O)N2CC3(CCN(C(=O)c4ccco4)CC3)C2)cc1 | 12%
Cn1cccc1C(=O)N1CCC2(CC1)CCN(c1ccc(-c3ccccc3)cc1)CC2 | -11%
c1ccc(C(c2ccccc2)N2CC3(CCNCC3)C2)cc1 | -10%
O=C(O)CCCC/C=C\C[C@@H](O)/C=C/C=C/C=C\[C@@H](O)CCCC(=O)O | 3%
COc1ccc(OC)c2c1C(=O)C(Cl)=C(Cl)C2=O | 28µM*
Cc1c2cc(O)c(=O)cc-2oc2cc(O)c(O)cc12 | 1%[57.5 µM]
CCOC(=O)C1CCN(C(=O)c2ccccc2NS(=O)(=O)c2ccc(F)c(F)c2)CC1 | 9%
O=C(NC(=S)NN1CCCCC1c1cccnc1)c1ccc(Br)cc1 (configuration not stated) | 14µM*
COc1ccc(C(CCN2CCN(c3ccccc3)CC2)c2c(O)cc(OC)cc2OC)cc1 (configuration not stated) | -1%[57.5 µM]
SMILES | ERK EGF inh
C=C[C@@H]1CN2CC[C@@H]1C[C@H]2[C@H](O)c1ccnc2ccc(OC)cc12 | 2%
Cc1cccc(NC(=O)c2ccc(NC(C)c3ccccc3)c([N+](=O)[O-])c2)n1 (configuration not stated) | 14µM*
COC(=O)[C@@]1(Cc2ccccc2)[C@H]2c3cc(C(=O)N4CCCC4)[nH]c3C[C@H]2CN1C(=O)c1ccccc1 | -1%
N#Cc1ccc(CS(=O)(=O)c2nc3ccccc3s2)cc1 | -7%
CCc1c2c(nc3cccc(SC)c13)COC2 | 3%
COC(=O)c1ccc(C23CC2(C(NP(=O)(c2ccccc2)c2ccccc2)c2ccccc2)C3)cc1 (configuration not stated) | 2%
Nc1ccc(N)c(C(=O)O)c1 | -11%[57.5 µM]
C[C@H](NC(=O)c1nc[nH]c1C(=O)N[C@@H](Cc1ccccc1)C(=O)OCc1ccccc1)c1ccccc1 | -8%[57.5 µM]
CCn1c(SCc2nc3scc(-c4ccccc4)c3c(=O)[nH]2)nnc1-c1cccs1 | 25µM*
CC[C@H](C)[C@@H](NC(=O)O[C@@H]1Cc2cc(Br)ccc2O[C@H]1c1cccc(OC)c1)C(=O)OC | -8%
CC(C)(C)C(=O)NC(=S)NNC(=O)c1sc2ccccc2c1Cl | 13µM*
COc1ccccc1-c1cc(=O)c2cccc(OC)c2o1 | 24%
Cc1ccc(-c2csc(=Nc3cccnc3)n2CCCn2ccnc2)cc1C | 28µM*
Cc1cc2ccccn2c1C(=O)c1cccc([N+](=O)[O-])c1 | 6%
COc1ccc(C(CCN2CCCCC2)c2c(O)cc(OC)cc2OC)cc1 (configuration not stated) | -4%[57.5 µM]
COc1ccc2c(c1)O[C@H](c1ccc3c(c1)OCO3)[C@@H](OC(=O)NCc1ccco1)C2=O | -8%
COc1ccc(C2c3c(ncn(CCCO)c3=N)Oc3ccc4ccccc4c32)cc1OC (configuration not stated) | -2%[57.5 µM]
Oc1[nH]c2ccccc2c1N=Nc1ccc(F)cc1 | -1%
O=C1C2=C(S[C@@H]3O[C@H](CO)[C@@H](O)[C@H](O)[C@H]3O2)C(=O)c2ccccc21 | 7%
CC(C)[C@@H](CC(=O)N[C@@H]1CCNC[C@H]1C(=O)N[C@H](CC(=O)N[C@@H](CCC(=O)O)CC(=O)O)Cc1c[nH]c2ccccc12)NC(=O)C[C@H](CO)NC(=O)[C@@H]1CCCC[C@H]1N | -15%
O=S(=O)(c1ccc(Cl)c(NC(=S)N/N=C/c2ccc(O)cc2)c1)N1CCOCC1 | 28µM*
O=C(Nc1nc2c(s1)CCCC2)c1ccc(S(=O)(=O)N2CCCc3ccccc32)cc1 | 1%
c1ccc(CNc2oc(-c3ccccc3)nc2-c2ccccc2)cc1 | -12%
COc1ccc(C(=O)/C=C/c2ccc(N3CCCCC3)c([N+](=O)[O-])c2)cc1 | 32µM*
CC1(C)CC[C@]2(C(=O)O)CC[C@]3(C)C(=CC[C@@H]4[C@@]5(C)CC[C@H](O)C(C)(C)[C@@H]5CC[C@]43C)[C@@H]2C1 | 7%[57.5 µM]
SMILES | ERK EGF inh
CCC(=O)NCCc1cc2ccc(C)c(C)c2[nH]c1=O | 3%
O=C(CN1CCc2ccccc21)NN1CC(=O)N(c2ccc(Cl)cc2)CC1=O | 18µM*
O=C(/C=C/c1ccc(Cl)cc1Cl)NC(=S)Nc1ccc(CN2CCOCC2)cc1 | 3%
COc1cc(C(=O)N2CCN(c3ccccc3OC)CC2)c([N+](=O)[O-])cc1OC | -3%
N[C@@](C(=O)O)(c1ccc(P(=O)(O)O)cc1)C1CC1 | 5%
COc1ccc(CNc2ncncc2-c2ccc3c(c2)OCO3)c(OC)c1 | 25%
COc1cccc([C@@H]2Oc3ccc(OC)cc3C[C@H]2OC(=O)N[C@H]2CCCc3ccccc32)c1 | -8%
Nc1nn(-c2ccccc2)c(N)c1N=Nc1ccc2c(c1)OCO2 | 0%
C=CCN1C(=O)S/C(=C/c2ccc(Sc3nc4ccccc4[nH]3)o2)C1=O | 25µM*
Cc1noc(C)c1C(=O)N1CCC2(CCCN(C(c3ccccc3)c3ccccc3)C2)CC1 | 1%
C=CCC(C)(Nc1ccccc1)C(=O)OCC (configuration not stated) | -10%
COC(=O)c1cc(=O)c(O)c2c(O)c(O)ccc2c1 | 8%
COc1cccc2[nH]c3c(N4CCC5(CC4)OCCO5)ncnc3c12 | -5%[57.5 µM]
CCCCC[C@H](O)/C=C/[C@H]1OC(O)C[C@H](O)[C@@H]1C/C=C\CCCC(=O)O (some centres not stated) | 3%
COC(=O)C/C=C/[C@@H](C)[C@H](NC(=O)OCC(Cl)(Cl)Cl)c1cccc(OC)c1 | 5%
Nc1ccccc1Nc1ccc([N+](=O)[O-])cc1[N+](=O)[O-] | -6%
